What all share (set-up): species or system human, MV4-11 + K-562 + COLO205 + SK-N-BE2 + OVCAR-8
One assay relates to TEC. The note with it: read-out: apparent Kd, n = 1.
The test system of another assay is CDK10. The note with it: read-out: apparent Kd, n = 1.
The subject of another assay is ACVR1. The note with it: read-out: apparent Kd, compound concentrations: 100 nM and 1000 nM (sheet 'Samples'), n = 1.
The next assay has as its system AKT2. Particulars: read-out: apparent Kd, compound concentrations: 100 nM and 1000 nM (sheet 'Samples'), n = 1.
A further assay has as its system DDR1. The note with it: read-out: apparent Kd, n = 1.
Another assay deals with IKBKE. The note with it: read-out: apparent Kd, n = 1.
The subject of the next assay is MAP4K2. The note with it: read-out: apparent Kd; compound concentrations: 100 nM and 1000 nM (sheet 'Samples'), CATDS: 4.7977079984097802E-3; n = 1.
Another assay concerns MAP4K3. The note with it: read-out: apparent Kd, n = 1.
The test system of another assay is MAP4K5. Particulars: read-out: apparent Kd; compound concentrations: 100 nM and 1000 nM (sheet 'Samples'), CATDS: 3.7006195337176699E-3; n = 1.
Another assay has as its system NEK9. The note with it: read-out: apparent Kd; compound concentrations: 100 nM and 1000 nM (sheet 'Samples'), CATDS: 5.3187042778019703E-3; n = 1.
The subject of another assay is PIK3C2A. Particulars: read-out: apparent Kd; compound concentrations: 100 nM and 1000 nM (sheet 'Samples'), CATDS: 5.9586884702388498E-3; n = 1.
Another assay has as its system PIK3C3. The note with it: read-out: apparent Kd; compound concentrations: 100 nM and 1000 nM (sheet 'Samples'), CATDS: 6.1778157574045199E-3; n = 1.
Another assay relates to PIM2. Particulars: read-out: apparent Kd; compound concentrations: 100 nM and 1000 nM (sheet 'Samples'), CATDS: 4.10108684490637E-3; n = 1.
A further assay has as its system RPS6KA1. The note with it: read-out: apparent Kd, n = 1.
The test system of another assay is SLK. The note with it: read-out: apparent Kd, n = 1.
A further assay deals with STK11. Particulars: read-out: apparent Kd; compound concentrations: 100 nM and 1000 nM (sheet 'Samples'), CATDS: 3.27350856558018E-3; n = 1.
A further assay has as its system TGFBR1. The note with it: read-out: apparent Kd, n = 1.
In a further assay the test system is TP53RK. Particulars: read-out: apparent Kd; compound concentrations: 100 nM and 1000 nM (sheet 'Samples'), CATDS: 3.61485371112703E-3; n = 1.
The next assay concerns AKT3. The note with it: read-out: apparent Kd, compound concentrations: 100 nM and 1000 nM (sheet 'Samples'), n = 1.
[1] abbreviates: compound concentrations:100 nM and 1000 nM (sheet 'Samples').

Read-outs that look alike come from different tables or passages of the source.

For the compound `O=C1NC(=O)C(N2CCc3ccccc32)=C1c1ccccc1Cl` [SB-373598], the potency estimated from few doses in the assay with TEC (setting [1]) was 904 nM.
On to `Cc1ccc2c(-c3ccncc3)c(-c3ccc(F)cc3)nn2c1.Cl` [GW461484A], for which the potency estimated from few doses in the assay with CDK10 (setting [1]) was 1410 nM.
For the compound `Cn1ncc2c(N)ncnc21` [SKF-18267], the potency estimated from few doses was 627 nM with ACVR1 (CATDS: 5.7443356978904197E-3); 780 nM in the assay on AKT2 (CATDS: 5.1088836681336602E-3); 876 nM in the assay with DDR1 (compound concentrations: 100 nM and 1000 nM (sheet 'Samples'), CATDS: 4.82198778497934E-3); 1060 nM in the assay with IKBKE (compound concentrations: 100 nM and 1000 nM (sheet 'Samples'), CATDS: 4.4054249402622498E-3); 885 nM in the assay on MAP4K2; 1450 nM in the assay with MAP4K3 (compound concentrations: 100 nM and 1000 nM (sheet 'Samples'), CATDS: 3.8804201859816102E-3). In addition, the potency estimated from few doses with MAP4K5 was 1650 nM; with NEK9, 722 nM; with PIK3C2A, 587 nM; with PIK3C3, 552 nM; in the assay on PIM2, 1260 nM; with RPS6KA1 (compound concentrations: 100 nM and 1000 nM (sheet 'Samples'), CATDS: 4.0621123256608799E-3), 1290 nM. Besides, the potency estimated from few doses with SLK (compound concentrations: 100 nM and 1000 nM (sheet 'Samples'), CATDS: 4.0721330084515098E-3) was 1280 nM; in the assay on STK11, 2430 nM; with TEC (compound concentrations: 100 nM and 1000 nM (sheet 'Samples'), CATDS: 5.5600102138742497E-3) it was 665 nM; with TGFBR1 (compound concentrations: 100 nM and 1000 nM (sheet 'Samples'), CATDS: 5.0317884305657503E-3), 804 nM; in the assay on TP53RK, 1760 nM.
`O=C1N=C(NCCc2ccc(Cl)cc2)S/C1=C\c1ccc2ncccc2c1` [RO4498479-000]: the potency estimated from few doses with ACVR1 (CATDS: 7.5426922392671601E-3) is 1230 nM; in the assay on AKT3 (CATDS: 7.4016289423583202E-3) it was 1320 nM; in the assay on DDR1 (compound concentrations: 100 nM and 1000 nM (sheet 'Samples'), CATDS: 7.1142371440619002E-3), 1530 nM; in the assay on RPS6KA1 (compound concentrations: 100 nM and 1000 nM (sheet 'Samples'), CATDS: 6.6850452112440202E-3) it was 2010 nM; with TEC (compound concentrations: 100 nM and 1000 nM (sheet 'Samples'), CATDS: 9.3913889163932396E-3) it was 646 nM.
Regarding `Cc1ccc(Nc2ccnc(Nc3ccc4c(c3)CS(=O)(=O)C4)n2)cc1O.Cl` [GW579362A], the potency estimated from few doses is 1030 nM in the assay with ACVR1 (CATDS: 3.1800553905839801E-2); 602 nM in the assay on CDK10 (compound concentrations: 100 nM and 1000 nM (sheet 'Samples'), CATDS: 3.9153038455417302E-2).
In the case of `CC(C)N1CCC(n2cnc(-c3ccc(F)cc3)c2-c2ccnc(N)n2)CC1` [SB-223132], in the assay on DDR1 (setting [1]), the potency estimated from few doses is 928 nM.
In the case of `CNC(=O)c1ccccc1Nc1nc(Nc2ccc(N3CCOCC3)cc2)ncc1Cl.Cl` [GSK1576028A], the potency estimated from few doses in the assay with IKBKE (setting [1]) is 1540 nM; with MAP4K3 (setting [1]), 1670 nM; in the assay on RPS6KA1 (setting [1]), 683 nM; in the assay with SLK (setting [1]) it was 1120 nM; in the assay on TEC (setting [1]), 57.7 nM; in the assay with TGFBR1 (setting [1]) it was 780 nM.
With `COc1cccc2c(-c3ccncc3)c(-c3ccc(F)cc3)nn12` [GW468513X], in the assay with TGFBR1 (compound concentrations: 100 nM and 1000 nM (sheet 'Samples'), CATDS: 4.1244315663660498E-2), the potency estimated from few doses is 1080 nM.
Consider `CCn1c(-c2nonc2N)nc2c(C#CC(C)(C)O)nc(CN3CCCC3)cc21` [GSK1000163A], for which the potency estimated from few doses with AKT3 (CATDS: 0.185643756681795) was 1430 nM.
On to `CCn1c(-c2nonc2N)nc2c(-c3ccccc3)ncc(OCCCN)c21.CCn1c(-c2nonc2N)nc2c(-c3ccccc3)ncc(OCCCN)c21.O=C(O)C(F)(F)F.O=C(O)C(F)(F)F` [GSK260205A], for which the potency estimated from few doses in the assay on AKT2 (CATDS: 4.8057080770149398E-2) is 339 nM.

The record behind these values is publication PMC11062922 (Nature Chemical Biology, 2023).
